Experimental findings from PubChem BioAssay (NCI) are described below.

Compounds without any hit were thinned out: in the full panel of roughly 83,000, 20% have a hit.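 Note: values are percent growth. 100 is the growth of untreated cells, values between 100 and 0 indicate rising inhibition; between -100 and 0 indicates cell death.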 Unmarked numbers belong to inactive results. Calls of active or inactive are those of the source. Rule for the calls: active = growth percent below 10; inactive = the rest.

This assay deals with HL-60(TB) leukemia. Put plainly: NCI-60 one-dose screen, 48 h (100 = growth as untreated, 0 = no growth, -100 = all killed). The following applies: 10 µM unless noted.
With `Fc1cc(-c2cnc3nonc3n2)c(Cl)cc1Cl`, the growth was -20.2% (active).
Turning to `Cc1csc(NC(=O)c2sc3nc(-c4cccs4)ccc3c2N)n1`, the growth is 105%.
Consider `Cc1nn(C)c2ncnc(N/N=C/c3cccc(O)c3O)c12`, for which the growth is -1.19% (active).
Then `COc1cc(-c2nc(N=Nc3c(O)[nH]c4ccc(Br)cc34)[nH]c(=O)c2C#N)cc(OC)c1OC`, with 101%; and `CC(C)(C)c1ccc(NS(=O)(=O)c2ccc3nc(NC(=O)c4cnccn4)[nH]c3c2)cc1`, with -21.9% (active).
Then `O=[N+]([O-])c1ccc(/C(=C/c2ccccc2)[n+]2ccccc2)cc1`, with 110%.
The value for `C[C@]12O[C@H](C[C@]1(O)CO)n1c3ccccc3c3c4c(c5c6ccccc6n2c5c31)CNC4=O` was -32.7% (active); that for `CC[C@]1(O)C[C@@H]2CN(CCc3c([nH]c4ccccc34)[C@@](C(=O)OC)(c3cc4c(cc3OC)N(C)[C@H]3[C@@](O)(C(N)=O)[C@H](O)[C@]5(CC)[C@@H]6C[C@@H]6CN6CC[C@]43[C@@H]65)C2)C1` was -3.28% (active); that for `CCCCCCCCNc1cc2c3c(c1)CCCN3CCC2` was -3.66% (active).
Consider `CCc1ccc(CNCC(O)c2ccccc2)cc1` (stereo not given), for which the growth was 95.7%.
Then `O=C1/C(=C/c2ccccn2)CCc2ccccc21`, with 56.6%; and `COc1cc(-c2cc(-c3ccc(Nc4nc(Nc5ccc(Cl)cc5)nc(Nc5ccc(Cl)cc5)n4)cc3)no2)cc(OC)c1OC`, with -68.2% (active).
In the case of `N#CC1CCc2c(c(-c3ccc4nc(N)sc4c3)nc3ccc4[nH]ncc4c23)C1` (stereo not given), the growth was 34.9%.
The value for `CCOC(=O)C(=CNc1ccccc1[N+](=O)[O-])C(=O)OCC` was 90.8%.
The value for `O=C(CCCCCCCCC(=O)Nc1cccc(C2=NCCN2)c1)Nc1cccc(C2=NCCN2)c1` was 81.9%; that for `CCCCC/C(=C\c1ccccc1)C1OC(C)C(C)O1` (stereo not given) was 115%; that for `c1ccc(CCn2nnc3c(Nc4ccc(N5CCOCC5)cc4)ncnc32)cc1` was 96.7%.
As to `CC(C)C[C@H](NC(=O)[C@H](Cc1ccccc1)n1ccc(N2CCCCC2)cc1=O)B(O)O`, the growth was 1.9% (active).
The value for `CC(C)(C)[Si](C)(C)OC1[C@@H](O[Si](C)(C)C(C)(C)C)[C@@H](CNC(=O)NC(=O)CCl)O[C@H]1n1cnc2c(NC(=O)Nc3ccccc3)ncnc21` (stereo not given in full) was -73.1% (active).
`CNC(=O)c1cc(Oc2ccc3c(c2)sc2nc(-c4ccc(N)cc4)cn23)ccn1`: the growth is 2.04% (active).
The value for `C=C1CC[C@@H]2[C@](C)(COC(C)=O)[C@H](OC(C)=O)CC[C@@]2(C)[C@@H]1CC(Nc1ccc(S(=O)(=O)NC(C)=O)cc1)C1=CCOC1=O` (stereo not given in full) was -31.1% (active); that for `CCC(C)C(N)C(=O)NC(CC(N)=O)C(=O)NC(CC(C)C)C(=O)NC(CCCCN)C(=O)NC(C)C(=O)NC(CC(C)C)C(=O)NC(C)C(=O)NC(C)C(=O)NC(CC(C)C)C(=O)NC(C)C(=O)NC(CCCCN)C(=O)NC(CCCCN)C(=O)NC(C(=O)NC(CC(C)C)C(N)=O)C(C)CC` (stereo not given) was 56.1%; that for `COc1ccc(-n2[nH]c3c(cnc4ccccc43)c2=O)cc1` was 97.3%.
Then `COc1ccc(C2=NN3C(C2)c2cc(Br)ccc2OC3c2ccncc2)cc1` (stereo not given), with 93.5%; and `CC(=O)c1cccc(Nc2ncnc3ccc(NC(=O)c4ccco4)cc23)c1`, with 122%; and `Cc1ccc(-c2nc3ccc(Cl)cn3c2NC2CCCCC2)o1`, with 61.7%.
`COc1ccc(-c2nn3c(-c4cc(F)c(Cl)cc4Cl)nnc3s2)cc1`: the growth was -1.09% (active).
As to `COc1cc(-c2nn(-c3cccc(NC(=O)Nc4ccc(Cl)c(Cl)c4)c3)cc2-c2ccncc2)ccc1Cl`, the growth is -18.1% (active).
On to `CCC/C(=N/NC(N)=O)c1ccco1`, for which the growth was 76.8%.
The value for `O=C(N=C1C(=O)C2(CCCCC2)C2(N=C(c3ccccc3)OC2=O)C12CCCCC2)c1ccccc1` (stereo not given) was 71.8%; that for `CN(C)CCCN(CCC1CCCCC1)CCC1CCCCC1` was 30.1%; that for `CCN(CC)c1ccc(C(=O)c2ccccc2)cc1` was 87.4%.
Take `CC(=O)OC1CC2C3CCC4C[C@@H](NC(=O)C=C(C)C)CC[C@]4(C)C3CC[C@]2(C)[C@H]1C(C)N(C)C` (stereo not given in full): the growth is -49.6% (active).
The value for `CCOc1ccc(/C=N/NC(=O)c2cccc3ccccc23)cc1OCC` was 100%; that for `Oc1c(I)cc(I)cc1CNCCN(Cc1ccccn1)Cc1ccccn1` was -31.5% (active); that for `COc1cc(C2CC(c3ccc(Cl)cc3)=NN2C(C)=O)ccc1Oc1ccnc2cc(Cl)ccc12` (stereo not given) was 110%.
Then `CCCC(C)(C)COC(=O)c1cccc(N)c1`, with 57.8%; and `O=C(Nc1cccc(-n2cc(-c3ccncc3)c(-c3cc(O)cc(Cl)c3)n2)c1)Nc1ccc(Cl)c(C(F)(F)F)c1`, with -26.9% (active).
The value for `NC(=O)/C=C/C(=O)c1c(Cl)cccc1Cl` was -21.6% (active).
Regarding `COc1cc(-c2nn(C(=O)NS(=O)(=O)c3ccccc3)cc2-c2ccncc2)ccc1Cl`, the growth is 98.1%.
